Assay results taken from PubChem BioAssay (NCI).
Several values for one entry are separate records, joined by “and”; a condition that tells them apart may be missing. Equal entries are not always repeated. Compounds without any hit were thinned out: in the full panel of roughly 83,000, 20% have a hit.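 Step 1: grow cells in 96-well plates. Step 2: add test compound at a single concentration. Step 3: incubate 48 h. Step 4: record percent growth.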 Activity calls are given as the source filed them. How the source made its calls: active means growth percent below 10; inactive means the rest.

Each compound was assayed on OVCAR-4 ovarian (assay: NCI-60 one-dose screen, 48 h (100 = growth as untreated, 0 = no growth, -100 = all killed)). Conditions: 10 µM unless noted.
With `CCc1cc(C)cc(O)c1` the growth was 112% (inactive).
In the case of `NN1CCOC(c2ccccc2)C1` (centres undefined), the growth is reported as 119% (inactive).
For `ClCCOCCOc1ccc(C2CCCCC2)cc1`, the growth was 97.7% (inactive).
In the case of `O=c1n(CC2CO2)c(=O)n(CC2CO2)c(=O)n1CC1CO1` (centres undefined), the growth is reported as 100% (inactive).
`Cc1ccc(S(=O)(=O)c2ccccc2)cc1` was tested, and the growth was 71.1% (inactive).
For `O=C(/C=C/c1ccccc1)c1ccccc1`, the growth was 95.3% (inactive).
With `c1ccc(CNCCNCc2ccccc2)cc1` the growth was 103% (inactive).
For `Cc1cc2ccccc2cn1`, the growth was 108% (inactive) and 90.4% (inactive).
In the case of `OC1COC(OCc2ccccc2)C(O)C1O` (centres undefined), the growth is reported as 88.5% (inactive).
`CCCCCCCCCCCCCCCc1ccc(N)c(OC2OC(CO)C(O)C(O)C2O)c1` (centres undefined) was tested, and the growth was 85.2% (inactive).
In the case of `O=C(O)CCCl`, the growth is reported as 98.8% (inactive).
`C#CCOC(=O)Nc1ccccc1` was tested, and the growth was 93.5% (inactive).
With `CC(C)C(C)(C)c1ccc(O)cc1` the growth was 108% (inactive).
`CC1(C)COC(=S)N1` was tested, and the growth was 102% (inactive).
With `CCOC(=O)c1c(C)cc(=O)oc1C` the growth was 108% (inactive).
In the case of `CC[C@H](CC[C@@H](C)[C@H]1CC[C@H]2[C@@H]3CC=C4C[C@@H](O)CC[C@]4(C)[C@H]3CC[C@]12C)C(C)C`, the growth is reported as 97.6% (inactive) and 114% (inactive).
`CN1CNC(=O)NC1` was tested, and the growth was 119% (inactive) and 112% (inactive).
With `CC1CCC2(OC1)OC1CC3C4CC=C5CC(O)CCC5(C)C4CCC3(C)C1C2C` (centres undefined) the growth was 95.7% (inactive).
In the case of `COc1cc(C(O)C2C(=O)OCC2C2(c3ccc4c(c3)OCO4)SCCCS2)cc(OC)c1OC` (centres undefined), the growth is reported as 103% (inactive).
In the case of `Nc1nc(N)c2[nH]cnc2n1`, the growth is reported as 88.5% (inactive).
With `Cn1cnc([N+](=O)[O-])c1Sc1ncn[nH]1` the growth was 95.5% (inactive).
`O=c1[nH]cnc2c1ncn2C1OC(CO)C(O)C1O` (centres undefined) was tested, and the growth was 126% (inactive) and 118% (inactive) and 117% (inactive).
For `CC(=O)OCC1OC(OC(C)=O)C(OC(C)=O)C(OC(C)=O)C1OC(C)=O` (centres undefined), the growth was 97% (inactive) and 104% (inactive).
With `O=C1c2c(O)ccc(O)c2C(=O)c2c(NCCNCCO)ccc(NCCNCCO)c21` the growth was -39.7% (active).
With `c1ccc(-c2nc3ccccc3s2)cc1` the growth was 101% (inactive).
For `CCCCCCCCCCCCCCCCC(C(=O)O)C(O)(CC(=O)O)C(=O)O` (centres undefined), the growth was 108% (inactive) and 21.3% (inactive).
For `Nc1cc(N)c(N)cc1N`, the growth was 25.3% (inactive).
For `O=[N+]([O-])c1cccc(SSc2cccc([N+](=O)[O-])c2)c1`, the growth was 105% (inactive).
`Oc1ccc(Cc2ccccc2Cl)c(O)c1` was tested, and the growth was 93.6% (inactive).
With `CC1CCC(C(C)C)C(NNC(N)=O)C1` (centres undefined) the growth was 111% (inactive).
With `Fc1ccc([I+]c2ccc(F)cc2)cc1` the growth was 52.1% (inactive).
For `CC1=C/C(O)CC(=O)Cc2nc(co2)C(=O)N2CCC=C2C(=O)OC(C(C)C)C(C)/C=C\C(=O)NC/C=C\1` (centres undefined), the growth was 78.5% (inactive).
In the case of `O=C1OC(c2ccccc2)=N/C1=C\c1ccccc1`, the growth is reported as 113% (inactive).
With `COc1ccc(Nc2ccc3ccccc3c2)cc1` the growth was 79.5% (inactive).

Each compound was assayed on SK-OV-3 ovarian in the same assay as above. Conditions: 10 µM unless noted.
For `CCc1cc(C)cc(O)c1`, the growth was 102% (inactive).
In the case of `NN1CCOC(c2ccccc2)C1` (centres undefined), the growth is reported as 106% (inactive).
With `ClCCOCCOc1ccc(C2CCCCC2)cc1` the growth was 102% (inactive).
`O=c1n(CC2CO2)c(=O)n(CC2CO2)c(=O)n1CC1CO1` (centres undefined) was tested, and the growth was 68.6% (inactive).
For `Cc1ccc(S(=O)(=O)c2ccccc2)cc1`, the growth was 29.5% (inactive).
`O=C(/C=C/c1ccccc1)c1ccccc1` was tested, and the growth was 91.7% (inactive).
`Cc1cc(-c2ccc(N=Nc3ccc4c(S(=O)(=O)O)cc(S(=O)(=O)O)c(N)c4c3O)c(C)c2)ccc1N=Nc1ccc2c(S(=O)(=O)O)cc(S(=O)(=O)O)c(N)c2c1O` was tested, and the growth was 102% (inactive).
In the case of `c1ccc(CNCCNCc2ccccc2)cc1`, the growth is reported as 107% (inactive).
For `Cc1cc2ccccc2cn1`, the growth was 108% (inactive) and 103% (inactive).
In the case of `OC1COC(OCc2ccccc2)C(O)C1O` (centres undefined), the growth is reported as 98.9% (inactive).
`CCCCCCCCCCCCCCCc1ccc(N)c(OC2OC(CO)C(O)C(O)C2O)c1` (centres undefined) was tested, and the growth was 149% (inactive).
For `O=C(O)CCCl`, the growth was 118% (inactive).
With `C#CCOC(=O)Nc1ccccc1` the growth was 109% (inactive).
`CC(C)C(C)(C)c1ccc(O)cc1` was tested, and the growth was 107% (inactive).
For `CC1(C)COC(=S)N1`, the growth was 109% (inactive).
For `CCOC(=O)c1c(C)cc(=O)oc1C`, the growth was 103% (inactive).
With `CC[C@H](CC[C@@H](C)[C@H]1CC[C@H]2[C@@H]3CC=C4C[C@@H](O)CC[C@]4(C)[C@H]3CC[C@]12C)C(C)C` the growth was 94.8% (inactive) and 104% (inactive).
With `CN1CNC(=O)NC1` the growth was 112% (inactive) and 105% (inactive).
`CC1CCC2(OC1)OC1CC3C4CC=C5CC(O)CCC5(C)C4CCC3(C)C1C2C` (centres undefined) was tested, and the growth was 114% (inactive).
In the case of `COc1cc(C(O)C2C(=O)OCC2C2(c3ccc4c(c3)OCO4)SCCCS2)cc(OC)c1OC` (centres undefined), the growth is reported as 105% (inactive).
For `Cn1cnc([N+](=O)[O-])c1Sc1ncn[nH]1`, the growth was 115% (inactive).
For `O=c1[nH]cnc2c1ncn2C1OC(CO)C(O)C1O` (centres undefined), the growth was 95.7% (inactive) and 104% (inactive) and 105% (inactive).
With `CC(=O)OCC1OC(OC(C)=O)C(OC(C)=O)C(OC(C)=O)C1OC(C)=O` (centres undefined) the growth was 102% (inactive) and 106% (inactive).
In the case of `O=C1c2c(O)ccc(O)c2C(=O)c2c(NCCNCCO)ccc(NCCNCCO)c21`, the growth is reported as -23.4% (active) and -35.4% (active).
In the case of `CCCCCCCCCCCCCCCCC(C(=O)O)C(O)(CC(=O)O)C(=O)O` (centres undefined), the growth is reported as 98.3% (inactive) and 36.1% (inactive).
In the case of `Nc1cc(N)c(N)cc1N`, the growth is reported as 98.4% (inactive).
For `O=[N+]([O-])c1cccc(SSc2cccc([N+](=O)[O-])c2)c1`, the growth was 97.8% (inactive).
For `Oc1ccc(Cc2ccccc2Cl)c(O)c1`, the growth was 104% (inactive).
`OCCN1CCCCCCC1` was tested, and the growth was 103% (inactive).
For `CC1CCC(C(C)C)C(NNC(N)=O)C1` (centres undefined), the growth was 109% (inactive).
For `Fc1ccc([I+]c2ccc(F)cc2)cc1`, the growth was 68.4% (inactive).
For `CC1=C/C(O)CC(=O)Cc2nc(co2)C(=O)N2CCC=C2C(=O)OC(C(C)C)C(C)/C=C\C(=O)NC/C=C\1` (centres undefined), the growth was 119% (inactive).
With `COc1ccc2cc1Oc1ccc(cc1)C[C@H]1c3cc(c(OC)cc3CCN1C)Oc1c(OC)c(OC)cc3c1[C@H](C2)N(C)CC3` the growth was 110% (inactive).
With `O=C1OC(c2ccccc2)=N/C1=C\c1ccccc1` the growth was 97.2% (inactive).
In the case of `COc1ccc(Nc2ccc3ccccc3c2)cc1`, the growth is reported as 72.6% (inactive).
